From ChEMBL document CHEMBL2218924, “A broad activity screen in support of a chemogenomic map for kinase signalling research and drug discovery” (Biochem J, 2013) come the findings set out here.

Each structure is given as a SMILES string.

For experiment [1], the target named is T1, Ephrin type-A receptor 3 (Homo sapiens) (UniProt P29320).
T1 sequence (whole entry): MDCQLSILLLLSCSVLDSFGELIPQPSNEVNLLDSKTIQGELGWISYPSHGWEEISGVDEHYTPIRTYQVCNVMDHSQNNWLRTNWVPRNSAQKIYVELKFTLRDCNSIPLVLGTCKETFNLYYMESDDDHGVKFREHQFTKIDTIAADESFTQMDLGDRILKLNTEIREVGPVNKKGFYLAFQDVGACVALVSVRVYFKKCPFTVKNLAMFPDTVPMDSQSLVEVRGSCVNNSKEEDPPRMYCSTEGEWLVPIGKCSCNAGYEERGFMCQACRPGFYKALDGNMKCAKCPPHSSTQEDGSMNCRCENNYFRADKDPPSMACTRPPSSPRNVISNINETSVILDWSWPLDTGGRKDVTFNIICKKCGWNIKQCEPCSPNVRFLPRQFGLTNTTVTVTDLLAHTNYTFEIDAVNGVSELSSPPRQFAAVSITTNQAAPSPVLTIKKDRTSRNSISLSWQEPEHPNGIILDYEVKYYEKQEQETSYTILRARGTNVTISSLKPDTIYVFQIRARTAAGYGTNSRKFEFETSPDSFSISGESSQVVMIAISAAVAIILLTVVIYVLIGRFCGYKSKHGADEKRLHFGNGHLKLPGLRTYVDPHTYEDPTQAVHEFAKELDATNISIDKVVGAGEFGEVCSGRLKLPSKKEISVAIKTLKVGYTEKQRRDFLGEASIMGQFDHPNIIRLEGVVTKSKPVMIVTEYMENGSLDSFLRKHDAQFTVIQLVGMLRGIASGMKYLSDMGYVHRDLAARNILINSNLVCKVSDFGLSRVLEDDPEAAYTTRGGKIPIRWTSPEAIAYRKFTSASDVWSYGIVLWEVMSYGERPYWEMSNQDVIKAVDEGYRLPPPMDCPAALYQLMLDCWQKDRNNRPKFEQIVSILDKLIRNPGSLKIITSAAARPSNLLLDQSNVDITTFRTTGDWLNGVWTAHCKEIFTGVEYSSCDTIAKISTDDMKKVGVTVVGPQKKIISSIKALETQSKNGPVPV
The note with it: at 10 µM.

Experiment [2] addresses Ephrin type-A receptor 5 (Homo sapiens) (UniProt P54756). The note with it: at 10 µM.
Experiment [3] deals with Ephrin type-A receptor 7 (Homo sapiens) (UniProt Q15375). To be noted: at 10 µM.
Ephrin type-A receptor 7 (Homo sapiens), sequence (Q15375 28-998 limits assumed): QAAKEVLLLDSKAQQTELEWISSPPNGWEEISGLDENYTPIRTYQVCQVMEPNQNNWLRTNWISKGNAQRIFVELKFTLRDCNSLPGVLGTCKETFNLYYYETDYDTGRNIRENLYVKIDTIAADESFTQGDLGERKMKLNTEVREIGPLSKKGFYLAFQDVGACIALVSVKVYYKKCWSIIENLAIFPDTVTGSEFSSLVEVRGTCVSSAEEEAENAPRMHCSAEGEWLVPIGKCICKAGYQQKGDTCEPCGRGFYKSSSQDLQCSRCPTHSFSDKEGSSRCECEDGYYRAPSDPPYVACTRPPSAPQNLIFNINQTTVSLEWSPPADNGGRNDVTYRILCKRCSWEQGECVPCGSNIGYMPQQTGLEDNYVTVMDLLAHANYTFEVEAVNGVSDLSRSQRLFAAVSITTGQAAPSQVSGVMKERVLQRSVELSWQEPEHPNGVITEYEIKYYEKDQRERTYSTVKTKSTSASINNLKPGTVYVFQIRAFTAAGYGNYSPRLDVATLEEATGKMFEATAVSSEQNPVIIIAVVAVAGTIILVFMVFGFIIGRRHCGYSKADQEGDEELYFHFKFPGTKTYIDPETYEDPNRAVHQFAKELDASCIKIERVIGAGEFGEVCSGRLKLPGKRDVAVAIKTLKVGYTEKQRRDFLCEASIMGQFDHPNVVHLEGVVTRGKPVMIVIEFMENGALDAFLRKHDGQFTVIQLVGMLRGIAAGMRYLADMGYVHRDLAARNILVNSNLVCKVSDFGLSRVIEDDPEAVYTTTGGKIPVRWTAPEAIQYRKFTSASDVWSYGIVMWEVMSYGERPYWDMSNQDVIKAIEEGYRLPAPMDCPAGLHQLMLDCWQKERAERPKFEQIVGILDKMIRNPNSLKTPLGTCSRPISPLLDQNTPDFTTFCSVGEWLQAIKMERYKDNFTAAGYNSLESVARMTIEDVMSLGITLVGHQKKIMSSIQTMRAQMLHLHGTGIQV
In experiment [4] the target is T2, Ephrin type-A receptor 8 (Homo sapiens) (UniProt P29322).
T2 sequence (whole entry): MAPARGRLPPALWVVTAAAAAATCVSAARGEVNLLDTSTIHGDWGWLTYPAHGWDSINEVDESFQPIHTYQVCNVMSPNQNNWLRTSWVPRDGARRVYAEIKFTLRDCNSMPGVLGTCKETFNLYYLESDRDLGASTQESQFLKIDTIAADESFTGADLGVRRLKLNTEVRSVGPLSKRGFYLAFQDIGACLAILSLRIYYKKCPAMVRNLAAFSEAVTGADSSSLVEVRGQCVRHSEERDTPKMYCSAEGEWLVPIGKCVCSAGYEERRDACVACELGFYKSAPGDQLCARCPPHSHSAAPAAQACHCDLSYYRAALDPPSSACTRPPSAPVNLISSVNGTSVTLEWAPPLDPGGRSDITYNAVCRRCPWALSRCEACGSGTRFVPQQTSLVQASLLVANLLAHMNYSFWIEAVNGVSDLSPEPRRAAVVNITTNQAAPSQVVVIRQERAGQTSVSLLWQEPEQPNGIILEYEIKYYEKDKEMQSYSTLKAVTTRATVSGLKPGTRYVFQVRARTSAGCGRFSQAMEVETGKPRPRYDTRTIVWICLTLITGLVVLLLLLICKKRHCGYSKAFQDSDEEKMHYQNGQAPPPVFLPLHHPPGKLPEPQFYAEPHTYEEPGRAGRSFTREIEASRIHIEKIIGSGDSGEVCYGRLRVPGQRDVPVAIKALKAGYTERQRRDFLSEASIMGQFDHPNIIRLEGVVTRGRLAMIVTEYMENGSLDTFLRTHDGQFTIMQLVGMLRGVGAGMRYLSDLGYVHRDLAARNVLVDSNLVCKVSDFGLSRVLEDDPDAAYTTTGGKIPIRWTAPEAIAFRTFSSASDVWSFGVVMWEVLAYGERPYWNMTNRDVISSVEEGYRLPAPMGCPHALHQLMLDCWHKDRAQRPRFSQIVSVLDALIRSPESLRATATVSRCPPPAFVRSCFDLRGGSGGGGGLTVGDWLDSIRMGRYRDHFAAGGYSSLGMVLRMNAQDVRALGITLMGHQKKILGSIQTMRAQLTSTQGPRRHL
To be noted: at 1 µM.

The target of experiment [5] is T2, Ephrin type-A receptor 8 (Homo sapiens). The note with it: at 10 µM.
Experiment [6] addresses T3, Ephrin type-B receptor 1 (Homo sapiens) (UniProt P54762).
T3 sequence (whole entry): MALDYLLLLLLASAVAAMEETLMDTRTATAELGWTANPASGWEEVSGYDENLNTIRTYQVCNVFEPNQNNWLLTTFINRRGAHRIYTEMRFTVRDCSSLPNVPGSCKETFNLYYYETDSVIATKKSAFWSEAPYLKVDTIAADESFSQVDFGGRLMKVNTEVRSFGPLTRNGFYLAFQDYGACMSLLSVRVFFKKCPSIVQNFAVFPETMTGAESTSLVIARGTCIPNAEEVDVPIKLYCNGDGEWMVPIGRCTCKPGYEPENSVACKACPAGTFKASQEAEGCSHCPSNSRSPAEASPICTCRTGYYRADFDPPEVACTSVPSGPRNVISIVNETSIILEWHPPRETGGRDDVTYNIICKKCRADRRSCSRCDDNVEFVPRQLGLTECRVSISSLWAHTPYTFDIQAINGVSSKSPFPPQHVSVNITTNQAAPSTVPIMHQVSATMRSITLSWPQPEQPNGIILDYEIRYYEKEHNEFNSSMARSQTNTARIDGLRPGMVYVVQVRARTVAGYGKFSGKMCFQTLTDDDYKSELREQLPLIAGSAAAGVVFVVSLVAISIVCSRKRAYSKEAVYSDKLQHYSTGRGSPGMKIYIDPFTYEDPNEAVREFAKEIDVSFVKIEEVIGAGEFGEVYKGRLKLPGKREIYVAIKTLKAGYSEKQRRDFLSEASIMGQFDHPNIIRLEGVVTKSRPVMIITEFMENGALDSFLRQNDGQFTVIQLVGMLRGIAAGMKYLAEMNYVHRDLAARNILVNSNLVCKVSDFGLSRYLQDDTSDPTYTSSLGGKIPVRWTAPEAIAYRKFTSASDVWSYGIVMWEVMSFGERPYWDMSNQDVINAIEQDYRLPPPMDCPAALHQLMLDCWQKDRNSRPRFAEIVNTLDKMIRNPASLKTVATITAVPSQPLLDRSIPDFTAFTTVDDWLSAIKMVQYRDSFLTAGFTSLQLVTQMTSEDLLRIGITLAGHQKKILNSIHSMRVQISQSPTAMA
The note with it: at 1 µM.

Experiment [7] addresses T3, Ephrin type-B receptor 1 (Homo sapiens). To be noted: at 10 µM.
Experiment [8] concerns the target T4, Ephrin type-B receptor 3 (Homo sapiens) (UniProt P54753).
T4 sequence (whole entry): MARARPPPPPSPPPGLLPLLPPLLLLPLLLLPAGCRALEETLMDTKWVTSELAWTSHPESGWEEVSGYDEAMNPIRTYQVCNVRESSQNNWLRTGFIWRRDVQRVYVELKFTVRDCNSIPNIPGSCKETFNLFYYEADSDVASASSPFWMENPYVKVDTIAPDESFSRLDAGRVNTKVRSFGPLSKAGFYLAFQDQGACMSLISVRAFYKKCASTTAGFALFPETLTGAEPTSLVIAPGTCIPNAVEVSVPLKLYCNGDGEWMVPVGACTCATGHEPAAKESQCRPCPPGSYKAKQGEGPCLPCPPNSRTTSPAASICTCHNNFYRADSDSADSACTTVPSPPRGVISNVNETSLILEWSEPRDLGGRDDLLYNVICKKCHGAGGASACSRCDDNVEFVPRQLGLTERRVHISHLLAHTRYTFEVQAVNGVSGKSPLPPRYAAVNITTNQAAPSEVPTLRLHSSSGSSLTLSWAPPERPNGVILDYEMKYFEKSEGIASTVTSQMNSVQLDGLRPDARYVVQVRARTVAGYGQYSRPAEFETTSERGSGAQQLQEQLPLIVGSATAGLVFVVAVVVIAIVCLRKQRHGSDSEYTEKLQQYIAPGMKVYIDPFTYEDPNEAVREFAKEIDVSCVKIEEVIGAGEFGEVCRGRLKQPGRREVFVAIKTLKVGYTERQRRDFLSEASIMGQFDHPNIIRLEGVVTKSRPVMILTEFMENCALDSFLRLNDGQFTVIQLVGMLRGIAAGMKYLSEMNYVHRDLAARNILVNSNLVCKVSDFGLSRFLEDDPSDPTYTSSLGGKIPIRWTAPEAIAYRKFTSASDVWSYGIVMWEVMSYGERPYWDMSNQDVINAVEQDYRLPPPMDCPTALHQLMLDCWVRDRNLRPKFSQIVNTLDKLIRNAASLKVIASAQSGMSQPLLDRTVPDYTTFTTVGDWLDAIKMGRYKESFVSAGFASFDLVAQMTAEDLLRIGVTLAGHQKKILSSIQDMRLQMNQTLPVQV
To be noted: at 10 µM.

Experiment [9] has as its target Receptor tyrosine-protein kinase erbB-4 (Homo sapiens) (UniProt Q15303). To be noted: at 1 µM.

Ephrin type-A receptor 5 (Homo sapiens), sequence (P54756 whole entry): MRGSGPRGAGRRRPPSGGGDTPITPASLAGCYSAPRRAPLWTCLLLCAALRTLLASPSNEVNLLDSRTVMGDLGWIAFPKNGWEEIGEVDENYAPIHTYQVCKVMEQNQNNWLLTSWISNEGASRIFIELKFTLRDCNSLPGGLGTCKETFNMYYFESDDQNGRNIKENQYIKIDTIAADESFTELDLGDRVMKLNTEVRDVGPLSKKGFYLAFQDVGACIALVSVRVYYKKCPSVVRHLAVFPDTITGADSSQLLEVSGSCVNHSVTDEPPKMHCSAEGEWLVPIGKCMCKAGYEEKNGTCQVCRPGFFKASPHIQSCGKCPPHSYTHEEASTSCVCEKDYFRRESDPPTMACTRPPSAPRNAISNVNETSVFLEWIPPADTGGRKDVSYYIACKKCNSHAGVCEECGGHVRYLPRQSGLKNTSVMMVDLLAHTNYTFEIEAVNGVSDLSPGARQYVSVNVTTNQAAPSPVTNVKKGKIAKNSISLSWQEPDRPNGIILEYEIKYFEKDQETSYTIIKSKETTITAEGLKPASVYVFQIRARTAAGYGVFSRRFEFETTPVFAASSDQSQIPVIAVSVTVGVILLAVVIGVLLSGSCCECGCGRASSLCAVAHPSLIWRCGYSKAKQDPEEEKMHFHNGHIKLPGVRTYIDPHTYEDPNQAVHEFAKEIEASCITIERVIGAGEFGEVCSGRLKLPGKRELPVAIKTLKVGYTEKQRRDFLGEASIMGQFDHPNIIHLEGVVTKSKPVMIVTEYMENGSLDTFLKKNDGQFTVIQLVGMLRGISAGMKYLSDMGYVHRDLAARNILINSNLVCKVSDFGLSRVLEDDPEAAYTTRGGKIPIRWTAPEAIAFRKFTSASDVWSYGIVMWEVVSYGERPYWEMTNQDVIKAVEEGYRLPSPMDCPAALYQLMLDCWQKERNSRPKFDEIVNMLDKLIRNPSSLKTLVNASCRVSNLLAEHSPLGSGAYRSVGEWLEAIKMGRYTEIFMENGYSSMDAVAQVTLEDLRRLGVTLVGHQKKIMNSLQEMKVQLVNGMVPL
Receptor tyrosine-protein kinase erbB-4 (Homo sapiens), sequence (Q15303 whole entry): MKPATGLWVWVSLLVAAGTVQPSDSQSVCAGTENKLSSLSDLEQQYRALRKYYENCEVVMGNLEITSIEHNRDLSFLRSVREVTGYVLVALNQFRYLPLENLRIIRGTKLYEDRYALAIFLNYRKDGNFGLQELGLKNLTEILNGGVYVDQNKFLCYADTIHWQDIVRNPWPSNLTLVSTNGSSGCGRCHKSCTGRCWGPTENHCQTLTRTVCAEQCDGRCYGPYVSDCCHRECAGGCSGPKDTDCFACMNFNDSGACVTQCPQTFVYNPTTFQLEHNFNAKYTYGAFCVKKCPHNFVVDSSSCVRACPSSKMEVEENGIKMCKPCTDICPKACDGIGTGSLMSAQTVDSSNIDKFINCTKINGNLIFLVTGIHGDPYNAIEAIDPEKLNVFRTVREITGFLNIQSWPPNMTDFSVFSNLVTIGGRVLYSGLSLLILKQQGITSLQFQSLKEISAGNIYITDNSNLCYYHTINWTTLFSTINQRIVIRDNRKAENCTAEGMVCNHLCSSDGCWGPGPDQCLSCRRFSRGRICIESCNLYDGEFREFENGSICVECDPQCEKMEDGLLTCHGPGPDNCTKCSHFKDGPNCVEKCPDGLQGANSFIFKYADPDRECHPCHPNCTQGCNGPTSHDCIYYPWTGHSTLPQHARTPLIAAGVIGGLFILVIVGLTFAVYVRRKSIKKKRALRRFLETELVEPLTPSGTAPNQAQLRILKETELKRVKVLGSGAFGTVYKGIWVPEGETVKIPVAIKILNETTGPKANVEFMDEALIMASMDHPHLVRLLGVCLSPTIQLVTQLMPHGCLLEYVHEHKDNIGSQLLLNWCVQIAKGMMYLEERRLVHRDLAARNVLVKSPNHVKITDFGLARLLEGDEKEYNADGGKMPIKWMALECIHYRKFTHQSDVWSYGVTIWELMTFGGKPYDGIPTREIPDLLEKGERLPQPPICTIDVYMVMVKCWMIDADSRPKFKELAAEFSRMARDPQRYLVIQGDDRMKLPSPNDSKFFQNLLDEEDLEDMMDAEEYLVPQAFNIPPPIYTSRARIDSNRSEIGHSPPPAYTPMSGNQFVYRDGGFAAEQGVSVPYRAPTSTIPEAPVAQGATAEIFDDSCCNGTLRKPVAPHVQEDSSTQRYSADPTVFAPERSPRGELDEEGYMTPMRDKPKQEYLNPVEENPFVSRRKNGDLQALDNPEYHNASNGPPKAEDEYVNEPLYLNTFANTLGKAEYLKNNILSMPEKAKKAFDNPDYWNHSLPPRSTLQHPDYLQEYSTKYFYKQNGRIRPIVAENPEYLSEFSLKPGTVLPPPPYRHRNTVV

For `Cc1cncc2cccc(S(=O)(=O)N3CCCN(C(=O)CN)C[C@H]3C)c12`, the residual activity (usually the signal under treatment as a percentage of the control signal) amounted to 50% in experiment [1]; 83% in [2]; 66% in experiment [3]; 98% in experiment [4]; 85% in experiment [5]; 75% in [6]. Moreover, the residual activity in experiment [7] is 31%; in experiment [8], 128%; in experiment [9], 89%.
